MCF10A rereplic – inducers of DNA re-replication in MCF 10A breast cells; MCF 10A DNA re-replication, Hoechst nuclear intensity, 48 h; Potency, µM (top dose mostly 46.1 µM), for the others: at the top dose activity, positive = re-replication, hits mostly activators; 350,000 compounds, 2.9% hits; also: potency is read from the fitted curve at half-maximal effect; % of control where 0% means no effect; nearly all actives have a fitted effect of over 50% in size
SW480 rereplic – DNA re-replication induction in SW480 cells; SW480 DNA re-replication, Hoechst DNA content imaging, 48 h; 340,000 compounds, 1.8% hits; Potency, µM (titrated, usually from 46.1 µM), without a hit: top-dose re-replication activation, usual class: activators; AID 624297; also: potency is read from the fitted curve at half-maximal effect; % of control where 0% means no effect; nearly all actives have a fitted effect of over 55% in size
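Compounds, transferred as 23 nL by pin tool, were incubated with cells for 48 hr; DNA content per nucleus was then quantified by Hoechst staining and fluorescence plate imaging.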
RORg inh – ROR gamma (mouse) transcription inhibition | P51450 | Drosophila S2 Gal4-RORgamma UAS-luciferase reporter, 20 h | Potency, µM (top dose mostly 53.6 µM), without a hit: at the top dose activity change, negative = inhibition, most hits filed as inhibitors | 310,000 compounds, 5.4% hits | AID 2551; also: potency is read from the fitted curve at half-maximal effect; % is scaled to controls: 0 for no effect and ±100 for the full control effect; nearly all actives have a fitted effect of over 60% in size
Target sequence (P51450 whole entry, looked up, the tested form may be a part): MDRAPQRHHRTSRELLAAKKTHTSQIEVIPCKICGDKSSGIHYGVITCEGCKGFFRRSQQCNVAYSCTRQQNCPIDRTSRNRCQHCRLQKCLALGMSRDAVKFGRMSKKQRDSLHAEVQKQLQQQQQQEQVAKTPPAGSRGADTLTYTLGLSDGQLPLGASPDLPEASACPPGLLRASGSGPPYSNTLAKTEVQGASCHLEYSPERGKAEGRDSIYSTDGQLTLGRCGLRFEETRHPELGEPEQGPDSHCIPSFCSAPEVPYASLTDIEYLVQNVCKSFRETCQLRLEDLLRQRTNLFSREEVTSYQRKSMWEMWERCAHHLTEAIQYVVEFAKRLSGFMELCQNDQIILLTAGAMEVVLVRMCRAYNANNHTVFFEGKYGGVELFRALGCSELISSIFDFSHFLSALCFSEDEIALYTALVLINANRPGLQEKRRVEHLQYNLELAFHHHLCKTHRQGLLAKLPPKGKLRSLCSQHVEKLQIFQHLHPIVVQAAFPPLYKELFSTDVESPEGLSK
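Luminescence from a UAS-regulated Photinus luciferase reporter in stably transfected Drosophila Schneider cells is measured; decreased signal marks ROR gamma inhibition. Fusion expression is induced by 700 uM copper sulfate for 20 hr.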
IL-1B inflam inh – inflammasome signaling inhibition, IL-1 beta readout. 360,000 compounds, 4.7% hits. THP-1 LPS/ATP IL-1B secretion, AlphaLISA, 16 h; stronger effect = lower value. activity change, % at 57.5 µM; in the data active = activity change below about -50%; inconclusive = mostly about -30% to -49%; also: % is scaled to controls: 0 for no effect and ±100 for the full control effect
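THP-1 cells pretreated 1 hr with compounds (up to 57.5 uM final), then stimulated with LPS (250 ng/mL final) plus ATP (1.25 mM final); secreted IL-1B measured by AlphaLISA after 16 hr, decreased signal indicating inhibition.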
Gal4-VP16 FLuc – Gal4-VP16 reporter inhibition counter-screen. Drosophila S2 Gal4-VP16 UAS-luciferase, luminescence, 20 h. Potency, µM (top dose mostly 53.6 µM), inactives show at the top dose activity, negative = inhibition, hits mostly inhibitors. 310,000 compounds, 3.5% hits. AID 2546;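 also: Gal4-VP16 expression switched on by copper sulfate through the metallothionein promoter; potency is read from the fitted curve at half-maximal effect; % is scaled to controls: 0 for no effect and ±100 for the full control effect; nearly all actives have a fitted effect of over 50% in size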
* marks the source's active call; other numbers are inactive results; i = inactive; ? = inconclusive; / = not tested or not shown; [ ] = dose if it differs, or a comment. This is a sample that favours compounds with a hit; in the whole collection about 11% have one here. Unless noted, calls follow the shape of the dose curve; as a rule, active = well fitted curve in the direction sought with a large enough effect; inconclusive = small, poorly fitted or top-dose-only effect, or another doubt; inactive = no such curve, though single readings can be large; an effect the other way counts as inactive or inconclusive.

SMILES | MCF10A rereplic | SW480 rereplic | RORg inh | IL-1B inflam inh | Gal4-VP16 FLuc
O=C(Nc1ccc(Cl)cn1)C1CCN(c2ncnc3c2nc2n3CCCCC2)CC1 | ? | ? | ? | -91* | ?
Brc1ccc(-c2cn3ccccc3n2)s1 | 2% | -3% | ? | 4 | ?
O=C(NCCc1ccccc1)c1ccc2c(c1)S(=O)(=O)N=C1CCCCCN12 | 4% | 8% | / | -4 | /
NC(=O)C1Cc2ccccc2CN1S(=O)(=O)c1ccc(Cl)s1 (centres undefined) | -16% | 7% | 7% | -9 | -9%
COc1ccc(OC)c(-c2csc(NC(=O)Cn3[nH]c(=O)c4ccccc4c3=O)n2)c1 | ? | 8.2µM* | ? | 18 | ?
CC(NC(=O)CCl)c1ccccc1Br (centres undefined) | ? | ? | 20% | -96* | -4%
Cc1nc2ccc(NC(=O)CSc3nnc(C)s3)cc2[nH]1 | ? | -1% | -14% | 6 | 0%
Fc1c(F)c(F)c(/C=N/NC(=S)Nc2cccnc2)c(F)c1F | 11µM* | ? | 2.5µM* | -102* | 3.5µM*
COc1ccc(S(=O)(=O)N2CCCCC2)cc1NC(=O)CN(C)C1CCCCC1 | 8% | -1% | -20% | -70* | 23%
COc1cc(C2C(C#N)=C(N)N(Nc3ccccc3)C3=C2C(=O)CC(C)(C)C3)ccc1OCc1cccc(F)c1 (centres undefined) | ? | ? | ? | -52* | -17%
Cc1ccc(S(=O)(=O)CCC(=O)c2ccc(F)cc2)cc1 | 4.6µM* | ? | 4µM* | -61* | 2.8µM*
Cc1ccc(-c2n[nH]c(=S)n2C)cc1Cl | -2% | -2% | 0.56µM* | -17 | 3.5µM*
COc1cc(C#Cc2c(-c3cncn3C)n(C)c3ccc(-c4cnc(OC)nc4)cc23)cc(OC)c1 | ? | ? | / | -58* | /
CC(Oc1ccc2c3c(c(=O)oc2c1)CCCC3)C(=O)NCCN1CCOCC1 (centres undefined) | -5% | -6% | -4% | 8 | -6%
C=CCNC(=S)NNC(=O)c1csc(C)c1C | -4% | -8% | ? | -8 | 7.9µM*
CS(=O)(=O)N1CCc2cc(-c3csc(NC(=O)Cc4cccs4)n3)ccc21 | 7% | -6% | 17% | -65* | ?
CC(C)CC(=NNC(=O)c1ccncc1)c1cc(Cl)ccc1O | ? | 1.2µM* | / | 64 | /
O=C(NCCc1cccc(Cl)c1)c1ccc(Cl)c([N+](=O)[O-])c1 | 22% | -1% | 44% | -98* | 2%
Cc1nc2ccccc2c(=O)n1NS(C)(=O)=O | 0% | 3% | 14% | -3 | 5%
Cc1ccc(C(NC(=O)N2CCOCC2)=C(Cl)Cl)cc1F | ? | 21% | 22µM* | -101* | 2.2µM*
Cc1ccccc1-c1n[nH]c(=S)n1/N=C/C=C/c1ccco1 | ? | 24% | 2.5µM* | 14 | -18%
Cc1cc(C)c2cccc(N)c2n1 | 4% | 7% | 0% | 22 | 2%
Cc1nn(CC(=O)Nc2ccc3c(c2)OCCO3)c(C)c1[N+](=O)[O-] | -1% | -2% | / | 19 | /
CCC(=O)N[C@H]1CC[C@@H](CCn2cc(C3CC3)nn2)O[C@@H]1CO | / | / | / | 0 | /
CC(C)(C)c1ccc(-c2n[nH]c(=S)n2/N=C/c2ccncc2)cc1 | ? | 0% | ? | 15 | 14µM*
SMILES | MCF10A rereplic | SW480 rereplic | RORg inh | IL-1B inflam inh | Gal4-VP16 FLuc
CC(C)CCN(C(=S)Nc1cccc(F)c1)C(C)c1cccs1 (centres undefined) | 16µM* | -4% | 20µM* | -2 | ?
O=C(/C=C/c1ccc(Cl)cc1)NC(=S)Nc1ccccc1C(=O)O | ? | 16µM* | 9% | 0 | 0%
O=S1(=O)CCN(CCc2ccccc2)CC1 | / | / | / | -4 | /
O=C(C[C@H]1C[C@H](C(=O)N2CCOCC2)[C@@]2(CCC3CCCC3)c3[nH]c4ccc(Cl)cc4c3CCN2C1=O)NCCCn1ccnc1 | ? | 4% | / | -59* | /
Cn1c(CCN2CCCCC2)nc2cc(NS(=O)(=O)c3ccccc3)ccc21 | 12% | ? | -3% | -50* | 7%
O=C(NCCS(=O)(=O)N1CCN(c2ccc(F)cc2)CC1)C12CC3CC(CC(C3)C1)C2 | ? | 21% | / | -19 | /
NC(=O)c1oc2ccccc2c1NC(=O)c1nc2ccccc2s1 | 12% | 17% | ? | 13 | 12%
CCN1CCC(O)(C(C(=O)OC)c2ccccc2)CC1 (centres undefined) | 2% | -2% | / | -5 | /
CSc1ccc(Cl)c(C(=O)N(C)CC(=O)Nc2ccc(N3CCOCC3)cc2)c1 | 13% | -7% | / | -9 | /
O=C(c1cccc(F)c1)N1CCC[C@@]2(CCN(c3ccncc3)C2)C1 | / | / | -13% | / | 8%
C/C(=N\NC(=S)Nc1c(C)cccc1C)c1ccc(OC(F)F)cc1 | ? | ? | 3.2µM* | -13 | 5.6µM*
Cc1[nH]n(-c2ncc(-c3ccccc3)s2)c(=O)c1C(c1ccc(Br)cc1)C(C#N)C#N (centres undefined) | ? | 7% | 11µM* | -64* | 13µM*
CC(=O)c1ccc(NC(=O)c2ccc(C)c(Br)c2)cc1 | 0% | -3% | -23% | -58* | ?
CN(C)C(=O)c1ccc(-c2nc(Nc3ccncc3)c3ccccc3n2)cc1 | / | / | -40% | / | -5%
CN1CCN(c2ccc(Cl)cc2NC(=O)c2cccc(S(=O)(=O)N(C)C)c2)CC1 | 7% | -1% | 6% | -17 | -16%
COCCN(C(=S)Nc1cc(C)cc(C)c1)C(C)c1ccco1 (centres undefined) | 3% | -4% | 8.9µM* | -12 | 4%[10 µM]
COc1ccc(S(=O)(=O)N(C)C[C@H]2Oc3ccc(NC(=O)Cc4cn(C)c5ccccc45)cc3C(=O)N([C@@H](C)CO)C[C@@H]2C)cc1 | -1% | ? | / | -2 | /
COc1cc(/C=C/C(C)=O)cc(OC)c1OC | ? | -7% | -4% | ? | 30%
CS(=O)(=O)N(CC(=O)N1CCN(C(c2ccccc2)c2ccccc2)CC1)C1CCCCC1 | 12% | -11% | 13µM* | -15 | -1%
COc1ccc2oc(C(=O)Nc3ccc(N4CCOCC4)cc3)c(C)c2c1 | ? | -6% | / | -57* | /
COc1ccc(C)cc1Nc1nc(N)c2cc(OC)c(OC)cc2n1 | ? | ? | ? | -92* | ?
CC(=O)Nc1cccc(NC(=O)CSc2nc(=O)n3cccc(C)c3n2)c1 | -2% | -10% | / | -5 | /
O=C(COC(=O)c1ccc([N+](=O)[O-])o1)Nc1cccc(S(=O)(=O)N2CCCCC2)c1 | -1% | -7% | ? | -28 | -8%
COc1ccc(C(NC(=O)C2CCN(CCc3ccccc3)CC2)c2ccccn2)cc1 (centres undefined) | / | / | / | 0 | /
CC(C)(C)c1ccc(CN2C3=NCCCN3c3ccccc32)cc1 | ? | ? | -5% | -54* | ?
SMILES | MCF10A rereplic | SW480 rereplic | RORg inh | IL-1B inflam inh | Gal4-VP16 FLuc
Cc1cccc(N/N=C/c2ccc(C)s2)c1 | -4% | -7% | -3% | 6 | 2%
c1ccc(-n2ncc3c(NCc4ccco4)ncnc32)cc1 | 13µM* | 21µM* | -42% | -2 | -6%
O=C(c1ccco1)N1CCCC(c2nc3c(nnn3Cc3ccc(F)cc3)c(=O)[nH]2)C1 (centres undefined) | -8% | -1% | 38% | -10 | 5%
O=C1NC2CCCCC2C(=O)N1OS(=O)(=O)c1ccccc1 (centres undefined) | ? | ? | / | -78* | /
O=C(Nc1nccs1)c1csc2c1CCCC2 | 17% | 4% | ? | -22 | 10µM*
COc1ccc(NC(=O)CCC(=O)c2cccs2)cc1S(=O)(=O)Nc1ccc(Cl)cc1 | -2% | -10% | 21% | / | -12%

From PubChem
